Sampled rows, rich in hits. Any-hit rate of the full collection: about 8.9%.
IMPase cell inh: IMPase inhibition in cells; P97697; CHO-M1 cells, IP1 accumulation, HTRF TR-FRET ratio; inhibition (IP1 accumulation), % at 46.1 µM; 120,000 tested, under 10 active; active = well fitted curve in the direction sought with a large enough effect in the signal ratio, not every such curve was filed as active; inconclusive = small, poorly fitted or top-dose-only effect, or a change in a side signal; inactive = no such curve, though single readings can be large or run the other way; the % refers to the signal ratio;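 note: cells stimulated with carbachol in lithium chloride buffer; plate controls were DMSO basal wells for no effect and reference inhibitor wells for full effect; higher means more IMPase inhibition seen as more IP1 and lower FRET ratio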
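Seeded CHO-M1 cells were dosed with compound at up to 46 uM, stimulated with carbachol for 30 min, then lysed in IP-One detection reagents. Higher IP1 lowers the TR-FRET signal.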
12-hLO inh: 12-hLO (ALOX12) enzyme inhibition | hit rate 0.12% among 150,000 | P18054 | purified 12-hLO, xylenol orange hydroperoxide absorbance | Potency, µM (top dose mostly 57.1 µM), for the others: at the highest dose activity change, negative = inhibition, usual class: inhibitors; note: potency is the fitted concentration of half-maximal effect; nearly all actives have a fitted effect of over 55% in size
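Purified human 12hLO (150 nM final) was preincubated with compounds for 15 min at room temperature in 25 mM Hepes pH 7.0, 0.01% Triton X-100, then reacted with 40 uM arachidonic acid for 30 min. Hydroperoxide was detected with ferrous iron/xylenol orange.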
NPSR antag: blocks cAMP signaling of the human neuropeptide S receptor | Q6W5P4 | AID 1461 | Potency, µM (series often up to 38.3 µM), for inactives: at the highest dose activity change, negative = inhibition, usual class: inhibitors | hit rate 1% among 220,000 | CHO-NPSR cells, cAMP TR-FRET, antagonist mode; note: potency is the fitted concentration of half-maximal effect; nearly all actives have a fitted effect of over 50% in size
IMPase Li cell: membrane-permeable IMPase blocker, potentiated with lithium; hit rate 0.35% among 210,000; Potency, µM (highest dose often 59.4 µM), for the others: top-dose activity, negative = IMPase inhibition, usual class: inhibitors; CHO-M1 cells, IP1 TR-FRET (IP-One), carbachol + lithium; AID 1457;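 note: IP1 builds up when IMPase is blocked and the TR-FRET signal falls; potency is the fitted concentration of half-maximal effect; plate controls were basal vehicle for no effect and high inhibitor control for full effect; nearly all actives have a fitted effect of over 50% in size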
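Test compounds were applied to CHO-M1 cells previously cultured for 16–30 h at 2000 per well. A small lithium amount accompanied them; after 30 min at 37C, IP1 was quantified by TR-FRET.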
HPGD inh: HPGD (human) dehydrogenase inhibition; Potency, µM, for the others: at the top dose activity change, negative = inhibition, actives largely listed as inhibitors; purified HPGD, NADH fluorescence kinetic, PGE2 substrate; hit rate 4.3% among 150,000; P15428; active = well fitted inhibition curve with a large enough effect, not every such curve was filed as active; inconclusive = small, poorly fitted or top-dose-only effect, or another doubt; inactive = no such curve, though single readings can be large or run the other way; note: potency is the fitted concentration of half-maximal effect
Target sequence (P15428 whole entry, looked up): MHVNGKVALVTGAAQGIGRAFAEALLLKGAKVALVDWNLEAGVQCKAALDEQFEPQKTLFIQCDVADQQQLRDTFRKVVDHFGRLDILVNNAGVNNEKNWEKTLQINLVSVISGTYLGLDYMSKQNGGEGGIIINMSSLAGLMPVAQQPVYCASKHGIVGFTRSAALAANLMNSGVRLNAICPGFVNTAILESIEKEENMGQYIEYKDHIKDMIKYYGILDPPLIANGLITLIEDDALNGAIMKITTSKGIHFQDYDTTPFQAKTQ
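NADH formation kinetics: reaction with 30 uM PGE2 and 1 mM NAD+ (final), 20 nM enzyme, Tris-HCl pH 8 with Tween 20, after 15 min compound preincubation at room temperature. Fluorescence change, last versus first of five reads.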
ALDH1A1 block: ALDH1A1 (human) enzyme inhibition | hit rate 7.3% among 220,000 | Purified ALDH1A1, NADH fluorescence, propionaldehyde substrate | Potency, µM (top dose mostly 75.3 µM), inactives show top-dose activity, negative = inhibition, actives largely listed as inhibitors | AID 1030; active = well fitted inhibition curve with a large enough effect, not every such curve was filed as active; inconclusive = small, poorly fitted or top-dose-only effect, or another doubt; inactive = no such curve, though single readings can be large or run the other way;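 note: potency is the fitted concentration of half-maximal effect; plate controls were no enzyme wells and a reference inhibitor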
Target sequence (P00352 whole entry, looked up): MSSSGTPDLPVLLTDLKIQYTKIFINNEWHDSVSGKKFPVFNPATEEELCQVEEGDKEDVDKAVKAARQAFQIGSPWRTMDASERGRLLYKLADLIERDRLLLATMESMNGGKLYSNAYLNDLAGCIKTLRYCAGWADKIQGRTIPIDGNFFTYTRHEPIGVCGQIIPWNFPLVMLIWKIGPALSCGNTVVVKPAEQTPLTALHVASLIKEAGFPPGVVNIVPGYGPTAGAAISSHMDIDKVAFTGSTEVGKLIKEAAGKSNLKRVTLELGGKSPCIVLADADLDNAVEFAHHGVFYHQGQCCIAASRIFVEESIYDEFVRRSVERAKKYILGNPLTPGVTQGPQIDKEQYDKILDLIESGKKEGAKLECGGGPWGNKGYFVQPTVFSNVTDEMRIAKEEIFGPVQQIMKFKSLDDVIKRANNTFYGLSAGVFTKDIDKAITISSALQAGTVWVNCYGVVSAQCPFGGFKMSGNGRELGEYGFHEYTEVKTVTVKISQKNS
* = called active by the depositor; ? = inconclusive; . = not tested or not shown; [ ] = another dose, or the depositor's remark. Unless noted, calls come from the whole dose curve; as a rule, active = well fitted curve in the direction sought with a large enough effect; inconclusive = small, poorly fitted or top-dose-only effect, or another doubt; inactive = no such curve, though single readings can be large; an effect the other way counts as inactive or inconclusive. Unless noted, % is set by controls: 0 for no effect and ±100 for the full control effect.

SMILES | IMPase cell inh | 12-hLO inh | NPSR antag | IMPase Li cell | HPGD inh | ALDH1A1 block
COc1cc(/C=C/C(=O)O)ccc1O | . | -1% | . | 7% | -23% | -3%
O=C(NN1C(=O)/C(=C/C=C/c2ccccc2)SC1=S)c1ccncc1 | . | . | -39% | 12% | . | 4.5µM*
CC1=NN(c2ccc(C)cc2C)C(=O)C1C(c1ccccc1O)C1C(=O)N(c2ccc(C)cc2C)N=C1C (stereo unspecified) | . | -5% | 9% | 6% | -25% | -12%
CC(=O)c1cccc(NC(=O)N2CCCC2C(=O)Nc2c(C)cccc2C)c1 (stereo unspecified) | 4 | 3% | -4%[46.1 µM] | 0%[38.3 µM] | -8% | 25µM*
Fc1ccccc1N1CCN(C(c2cccs2)c2nnnn2CCc2ccccc2)CC1 (stereo unspecified) | 7 | -4% | ? | -5%[38.3 µM] | -10% | ?
CC(=O)Nc1sc(-c2ccccc2)nc1-c1ccccc1 | . | . | -12% | -1% | . | ?
COc1ccc(-c2cc(C(F)F)n3ncc(C(=O)NCCCN4CCCC4=O)c3n2)cc1 | ? | 2% | -7%[46.1 µM] | 37%[38.3 µM] | ? | ?
CCN1/C(=C2/SC(=S)NC2=O)Sc2ccccc21 | . | . | 2% | 3% | . | ?
CC(=O)Oc1ccc2c(c1)Oc1cc(OC(C)=O)ccc1C21OC(=O)c2ccccc21 | 5 | -4% | -17%[46.1 µM] | -3% | -19% | ?
O=C(Cn1cc(C(=O)c2ccco2)c2ccccc21)Nc1ccccc1F | . | . | 45% | 6% | . | 17%
COc1ccccc1NC(=S)NCCc1ccc(Cl)cc1 | 0 | 14µM* | -8%[46.1 µM] | 10%[38.3 µM] | -11% | ?
CC1=CCC(C(=O)O)C(C(=O)Nc2nc3ccc(S(C)(=O)=O)cc3s2)C1 (stereo unspecified) | -9 | 18% | -6%[46.1 µM] | 15% | -17% | 0.22µM*
CN1CCN(C(=O)C2=C[C@@H](c3ccccc3)C[C@@H](OCc3ccc(CO)cc3)O2)CC1 | . | . | -1% | 5% | . | 13µM*
CCCn1nc(Oc2nc(NCC)nc(NCC)n2)ccc1=O | 4 | 4% | -3%[46.1 µM] | -4%[38.3 µM] | -1% | -5%
Cc1ccc(CNC(=O)C2COc3ccccc3O2)cc1 (stereo unspecified) | . | . | 4% | 8% | . | ?
Cc1ccc(NC(=O)c2sccc2SCc2cccc(C(F)(F)F)c2)cc1 | 8 | -9% | -20%[46.1 µM] | 24%[38.3 µM] | -26% | -4%
CC(=O)N1CCN(c2ccccc2NC(=O)c2ccc(-c3cccc([N+](=O)[O-])c3)o2)CC1 | . | . | -18% | 22% | . | 14µM*
CN=c1scc(C)n1/N=C/c1ccc(O)c(O)c1O | ? | -29% | -19%[46.1 µM] | 80%[38.3 µM] | 7.1µM* | 3.2µM*
COCCOC(=O)c1[nH]c2c(c1C)C(=O)CC(c1ccc(F)cc1)C2 (stereo unspecified) | 4 | -2% | 3%[46.1 µM] | 8%[38.3 µM] | -6% | 5%
O=C(COC(=O)Cn1cnc2ccccc21)Nc1cccc(S(=O)(=O)N2CCOCC2)c1 | . | . | 3% | 2% | . | ?
Cc1ccc(-n2nc3ccc(NC(=O)Cc4ccc(Cl)cc4)cc3n2)cc1 | -10 | . | . | . | . | .
Oc1oc(-c2ccco2)nc1C=Nc1ccccc1 | 13 | -9% | -23%[46.1 µM] | 8%[38.3 µM] | -1% | 22µM*
COc1ccc(/C=C/C(=O)NCCSCc2ccco2)cc1 | . | 1% | -1% | 11% | 14µM* | ?
COc1cccc(-n2nnc3c(=O)n(CC(=O)N4CCCc5ccccc54)cnc32)c1 | 0 | -5% | -22%[46.1 µM] | 24%[38.3 µM] | 22µM* | ?
CCN(CC)S(=O)(=O)c1cccc(C(=O)N/N=C/c2ccc(OC)c(O)c2)c1 | . | -1% | 1% | -3% | -11% | 25µM*
SMILES | IMPase cell inh | 12-hLO inh | NPSR antag | IMPase Li cell | HPGD inh | ALDH1A1 block
O=C(c1ccc([N+](=O)[O-])cc1[N+](=O)[O-])N1CCCC1 | . | . | -8% | 5% | . | -2%
COC(=O)[C@@H](N)CS | . | -3% | 13% | 1% | -12% | 3.2µM*
CC(NC(=O)COC(=O)c1ccc([N+](=O)[O-])s1)c1ccccc1 (stereo unspecified) | -4 | 1% | 15% | -6% | -2% | ?
CC(=O)c1cccc(NC(=S)Nc2ccn(Cc3cccc4ccccc34)n2)c1 | . | . | -39% | 2% | . | 0.79µM*
CCOC(=O)C1=C(CC)OC(N)=C(C#N)C1c1ccsc1 (stereo unspecified) | . | ? | -3% | -1% | -26% | -10%
O=C1Nc2c(Br)cc(Br)c3cccc1c23 | . | . | -4% | -14% | . | 14%
CCn1c(-c2csc(C(C)C)c2)n[nH]c1=S | . | -3% | 7% | 14% | ? | 16µM*
CCN1CCC2(CC1)N=C(c1ccc(F)cc1)C(=S)N2C(=O)c1ccc(C(C)(C)C)cc1 | 16 | -2% | ? | . | . | 28µM*
COc1cccc(NC(=S)N(Cc2ccc(Cl)cc2)Cc2ccc(C(=O)O)cc2)c1 | . | . | -43% | -4% | . | -9%
CC1(C)CC(=O)C2=C(C1)OC(c1cccs1)C(C#N)=C2N (stereo unspecified) | 5 | -6% | -1%[46.1 µM] | 20%[38.3 µM] | -16% | 11µM*
CN(CC(=O)Nc1ccc(N2CCOCC2)cc1)CC(=O)Nc1ccc(N2CCOCC2)cc1 | . | . | 15% | . | . | .
CC(C)OC(=O)c1cc(-c2ccc(C=O)o2)ccc1Cl | . | -4% | -24% | -16% | -28% | 8.9µM*
O=C(Nc1nccs1)C1(S(=O)(=O)c2ccc(Cl)cc2)CC1 | 2 | -9% | -8%[46.1 µM] | . | . | 11µM*
COC(=O)C1=C(C(=O)c2ccccc2)C(c2cccs2)n2nnnc2N1 (stereo unspecified) | -1 | -4% | -23%[46.1 µM] | -9%[38.3 µM] | -7% | 22µM*
Cc1cc2nc(SCCOC(=O)Nc3ccccc3)nc(C)c2cc1C | . | -3% | -13% | 8% | -21% | -2%
CCOC(=O)c1c(NC(=O)c2cccs2)sc(C(=O)N(C)C)c1C | -1 | -4% | -18%[46.1 µM] | 23%[38.3 µM] | 16µM* | 22µM*
CCN(CC)c1ccc(NC(=S)NC(=O)c2cccs2)cc1 | . | . | ? | 14% | . | 8.9µM*
COc1ccc(NC(=O)CSc2nnc(Cc3cccn3C)n2-c2ccc(F)cc2)cc1OC | 1 | -7% | 0%[46.1 µM] | 27%[38.3 µM] | -16% | 25µM*
Cc1cc([N+](=O)[O-])ccc1NCc1ccccc1[N+](=O)[O-] | . | . | -24% | 8% | . | 18µM*
CC(C(=O)NC1C(=O)N2C(C(=O)O)=C(CSc3nnnn3C)CSC12)n1cc(Br)cn1 (stereo unspecified) | . | . | 14% | 9% | . | 15µM*
CCn1nnc(NC(=O)c2sc3ccccc3c2Cl)n1 | 1 | -5% | 6%[46.1 µM] | -24% | -17% | 3.2µM*
Cc1ccc(CCN2CC(C(=O)NCCN3CCCCCC3)CC2=O)cc1 (stereo unspecified) | 5 | -7% | -11%[46.1 µM] | 6%[38.3 µM] | 2% | 11%
COc1ccc(Sc2nc(-c3ccccn3)ncc2OC)cc1 | . | . | -12% | 7% | . | ?

From PubChem BioAssay
